{
  "source": "PubChem BioAssay (NCATS)",
  "note": "Inconclusive results are not listed. Unmarked numbers belong to inactive results. Activity calls are given as the source filed them. The call rests on the fitted dose curve; in most records, active means well fitted inhibition curve with a large enough effect; inconclusive means small, poorly fitted or top-dose-only effect; inactive means no such curve, though single readings can be large or run the other way.",
  "data": [
    {"test": "qHTS assay for measurement of the activity of small molecule inhibitors on Zika virus induced Caspase-3 activity in human iPSC derived neural progenitor cells (hNPCs) (AID 1224857); further: nearly all actives have a fitted effect of over 65% in size", "conditions": "hNPCs ZIKV-induced caspase-3/7, Caspase-Glo luminescence, 6 h; series mostly up to 45.7 µM; activity change, negative = inhibition: at the top concentration", "description": "National Center for Advancing Translational Sciences [NCATS]\nJohns Hopkins University School of Medicine\nIncrease in the Caspase-3 activity indicates an activation of apoptosis cell death pathway caused by Zika virus infection in certain types of neuronal cells including human neural progenitor cells (hNPCs), astrocytes, and astrocytoma cell line (SNB-19). This cell-based caspase-3 activity assay measures the increased caspase-3 activity in the human iPSC derived neural progenitor cells (hNPCs) after a 6-hour Zika virus infection with a luminescence readout. A decrease in the luminescence signal in this assay by small molecule treatment indicates an inhibitory effect of that small molecule on the Zika virus induced caspase-3 activity that may correlate with its effect on reduction of Zika virus caused cell death.\nThe medium for hNPCs consists of DMEM/F12, N2 supplement (ThermoFisher, Cat.# 17502048), NEAA (ThermoFisher, Cat. # 11140050), 2 ug/ml heparin, 2 uM cyclopamine, and B27 (ThermoFisher, Cat. # 17504044). A Caspase-Glo 3/7 assay kit (catalog number G8092; Promega, Madison, WI) was used to detect caspase-3 activity induced by Zika virus infection in human cells. The reagent mixture was reconstituted as described in the protocol from the manufacturer. Polystyrene tissue culture treated and PDL coated white plates were obtained from Greiner Bio-One (Monroe, NC). Cells were seeded in 384- or 1536-well assay plates and cultured at 37 C with 5% CO2 for 16 to 20 hours. The typical cell seeding density in the 1536-well plate assay is 350 cells/well in 3 ul medium for hNPCs in tissue culture treated plates. Compounds were added to cells and incubated for one hour before addition of ZIKV solution to cells (2 FFU/cell). After incubation at 37 C with 5% CO2 for 6 hours, the reagent mixture of Caspase-Glo 3/7 assay kit was added to each well, followed by incubation at room temperature for 30 minutes. The luminescence intensity of the assay plates was measured using a ViewLux plate reader (PerkinElmer). Data were normalized by using the cell-containing wells without ZIKV as a negative control (0% induction of caspase 3/7 activity) and wells containing ZIKV infected cells (Caspase-3 activity induced) as a positive control (100% induction of caspase 3 activity). The percentage inhibitions of the increased Caspase-3 activity by small molecule inhibitors were then calculated.", "values": [
      {"compound": "CSc1ccc2c(c1)C(N1CCN(C)CC1)Cc1ccccc1S2", "note": "(stereo not given)", "activity change, negative = inhibition": "-14.2%"},
      {"compound": "O=C(O)c1ccccc1-c1ccc(C(F)(F)F)cc1", "activity change, negative = inhibition": "-1.34%"},
      {"compound": "CN(C)CC[C@@H](c1ccc(Cl)cc1)c1ccccn1", "outcome": "inactive"},
      {"compound": "O=C(O)CN1C(=O)c2cccc3cccc(c23)C1=O", "activity change, negative = inhibition": "-29.7%"},
      {"compound": "CC1(C)CO[C@@H](CC(=O)O)CN1", "activity change, negative = inhibition": "5.4%"},
      {"compound": "O=C(O)COc1nn(Cc2ccccc2)c2ccccc12", "activity change, negative = inhibition": "0.717%"},
      {"compound": "Cc1ccc(C(C)C)cc2c(C)ccc1-2", "activity change, negative = inhibition": "15%"},
      {"compound": "CCCOC(=O)c1ccccc1", "activity change, negative = inhibition": "-2.29%"},
      {"compound": "CCN(CC)CCNC(=O)c1cc(Cl)c(N)cc1OC", "outcome": "inactive"},
      {"compound": "CC1(C)S[C@@H]2[C@H](NC(=O)Cc3ccccc3)C(=O)N2[C@H]1C(=O)O", "note": "(tested in a mixture with another compound)", "activity change, negative = inhibition": "6.14%"},
      {"compound": "O=C1O[C@H](CO)[C@@H](O)[C@H](O)[C@H]1O", "activity change, negative = inhibition": "-1.85%"},
      {"compound": "C#CCN(C)Cc1ccccc1", "activity change, negative = inhibition": "2.56%"},
      {"compound": "O=c1[nH]c(=O)c2[nH]c(=O)[nH]c2[nH]1", "activity change, negative = inhibition": "-8.73% [at 9.06 µM]"},
      {"compound": "CC1=C(CC(=O)O)c2cc(F)ccc2/C1=C\\c1ccc(S(C)=O)cc1", "note": "(stereo not given)", "activity change, negative = inhibition": "-2.97%"},
      {"compound": "CN(C)CCN(Cc1ccccc1)c1ccccn1", "activity change, negative = inhibition": "-5.48%"},
      {"compound": "C[C@@H]1CN(c2c(F)c(F)c3c(=O)c(C(=O)O)cn(C4CC4)c3c2F)C[C@H](C)N1", "activity change, negative = inhibition": "12.2% [at 20.5 µM]"},
      {"compound": "COc1ccc(S(=O)(=O)Nc2nnc(CC(C)C)s2)cc1", "activity change, negative = inhibition": "0.782%"},
      {"compound": "Cc1cccc(C)c1NC(=O)CN(CC(=O)O)CC(=O)O", "activity change, negative = inhibition": "-1.2%"},
      {"compound": "O=C1NC(=O)[C@@]2(CCOc3ccc(F)cc32)N1", "outcome": "inactive"},
      {"compound": "O=C1c2c(O)cccc2Cc2cccc(O)c21", "activity change, negative = inhibition": "-7.92%"},
      {"compound": "CCOC(CN1CCN(CC(C)C(=O)c2ccccc2)CC1)c1ccccc1", "note": "(stereo not given)", "activity change, negative = inhibition": "-3.7% [at 20.5 µM]"},
      {"compound": "NC(=O)NNc1ccccc1", "activity change, negative = inhibition": "-3.56%"},
      {"compound": "O=C1N=C(O)CN1/N=C/c1ccc(-c2ccc([N+](=O)[O-])cc2)o1", "activity change, negative = inhibition": "-2.39%"},
      {"compound": "COc1ccc2cc1Oc1cc3c(cc1OC)CC[N+](C)(C)[C@H]3Cc1ccc(cc1)Oc1c(OC)c(OC)cc3c1[C@@H](C2)[N+](C)(C)CC3", "activity change, negative = inhibition": "-29.2%"},
      {"compound": "O=C(O)CC(O)C(=O)O", "note": "(stereo not given)", "activity change, negative = inhibition": "2.43%"},
      {"compound": "C[C@@H]1CCN(C(=O)[C@H](CCCN=C(N)N)NS(=O)(=O)c2cccc3c2NC[C@H](C)C3)[C@@H](C(=O)O)C1", "activity change, negative = inhibition": "-7.3%"},
      {"compound": "C[C@@H]1C[C@H]2[C@@H]3C[C@H](F)C4=CC(=O)C=C[C@]4(C)[C@@]3(F)[C@@H](O)C[C@]2(C)[C@@]1(O)C(=O)CO", "activity change, negative = inhibition": "-1.15%"},
      {"compound": "CC[N+](CC)(CC)CCOc1ccc(/C=C/c2ccccc2)cc1", "outcome": "inactive"},
      {"compound": "CN1CCC[C@@H]1Cc1c[nH]c2ccc(CCS(=O)(=O)c3ccccc3)cc12", "outcome": "inactive"},
      {"compound": "Cn1cc[nH]c1=S", "activity change, negative = inhibition": "21.4%"},
      {"compound": "C[C@](N)(Cc1ccc(O)cc1)C(=O)O", "activity change, negative = inhibition": "-8.93%"},
      {"compound": "CN(N=O)C(=O)N[C@@H]1[C@@H](O)[C@H](O)[C@@H](CO)O[C@@H]1O", "activity change, negative = inhibition": "-16.6%"},
      {"compound": "CC(CN(C)C)CN1c2ccccc2CCc2ccccc21", "note": "(stereo not given)", "outcome": "inactive"},
      {"compound": "CC1=C(C/C=C(\\C)CCC[C@H](C)CCC[C@H](C)CCCC(C)C)C(=O)c2ccccc2C1=O", "activity change, negative = inhibition": "-0.694%"},
      {"compound": "CC(=O)Oc1c(C)c(C)c2c(c1C)CC[C@@](C)(CCC[C@H](C)CCC[C@H](C)CCCC(C)C)O2", "activity change, negative = inhibition": "-2.5%"},
      {"compound": "CC(=O)Nc1ccc(/C=N/NC(N)=S)cc1", "activity change, negative = inhibition": "-0.514%"},
      {"compound": "NC(CSCC(=O)O)C(=O)O", "note": "(stereo not given)", "activity change, negative = inhibition": "3.31%"},
      {"compound": "N[C@@H](CSSC[C@H](N)C(=O)O)C(=O)O", "activity change, negative = inhibition": "-8.71% [at 0.568 µM]"},
      {"compound": "CC(C)(C)c1onc(OCP(=O)(O)O)c1CC(N)C(=O)O", "note": "(stereo not given)", "activity change, negative = inhibition": "-14.2%"},
      {"compound": "NC(N)=NCCC[C@H](N)C(=O)O", "outcome": "inactive"}
    ]}
  ]
}
